From PubChem BioAssay AID2685 (National Center for Advancing Translational Sciences (NCATS), 2010) come the findings set out here.

About 2,100 (0.66%) of roughly 320,000 compounds were called active. Another 53% or so got no clear call; they are omitted. Calls come from the whole dose curve; as a rule, active = well fitted inhibition curve with a large enough effect in the signal ratio, with a control signal flat (not every such curve was filed as active); inconclusive = small, poorly fitted or top-dose-only effect, or effect the other way, or a change in a side signal; inactive = flat fitted curve, though single readings scatter; the % refers to the signal ratio. The full list was thinned out, with actives kept by preference.
Potency is the fitted concentration of half-maximal effect.

A short description of the experiment: qHTS Assay for Lipid Storage Modulators in Drosophila S3 Cells.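 For cell number change: cells counted by Cell Tracker Red CMTPX staining in the red channel.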 For lipid storage change, negative = inhibition: % is set by controls: 0 for no effect and ±100 for the full control effect. As to conditions: BODIPY lipid droplet fluorescence, 18-24 h, cells fed with added oleic acid; cell number change: measured here: cell count max response; series mostly up to 46.1 µM; lipid storage change, negative = inhibition: at the top concentration. The method in brief: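 Drosophila S3 cells loaded with oleic acid (400 uM, as added) and compounds at several concentrations; lipid droplets imaged by 488-nm laser-scanning cytometry, 500–530 nm intensity and object ratio to cell channel. Percent activity normalized to 20 uM Triacsin C.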
On the technique in general: In qHTS, concentration-response curves come from the screen itself.
`CC(C)c1nnc(NC(=O)COc2ccccc2[N+](=O)[O-])s1`: the “lipid storage change, negative = inhibition” value is 9.93% (inactive) and the cell number change came to 0.142%.
With `O=C1CCCc2c1cc(C(=O)NCc1ccco1)c(=O)n2-c1ccccc1`, the “lipid storage change, negative = inhibition” value was 12.5% (inactive) and the cell number change was 1.19%.
Turning to `C/C(CCc1ccco1)=N/NC(=O)CCC(=O)Nc1cccc(Cl)c1`, the call was inactive and the cell number change turned out to be 0.649%.
The matching figures for `CCOC(=O)N1CCC(NC(=O)c2oc3c(F)cccc3c2C)CC1`: “inactive” and -4.45%.
As for `Cc1cccc(OCC(=O)Nc2ccc3c(c2)nc(CCN2CCCCC2)n3C)c1`, the compound was classed as inactive.
Consider `O=C(NCc1ccncc1)c1ccc(Cl)c(S(=O)(=O)N2CCOCC2)c1`, for which the compound was called inactive and the cell number change was 18.6%.
Turning to `CCCC(=O)NC(=S)Nc1ccc(C(C)=O)cc1`, the “lipid storage change, negative = inhibition” value was -28.1% (inactive) and the cell number change was -4.91%.
As for `Clc1ccc(-c2nnc(Sc3nc4ccccc4o3)c3ccccc23)cc1`, the outcome was inactive and the cell number change is -12.5%.
`CC(=O)CCC(=O)NC1CCCc2c1cnn2-c1ccc(C(C)(C)C)cc1` (stereo not drawn): the Potency is 10.3 µM (active) and the cell number change worked out at -14.2%.
`COc1ccc(NC(=O)CSCC(=O)N=c2sccn2C)cc1`: the result was inactive and the cell number change was 23.3%.
For the compound `Cc1cc[n+](CC(=O)N2CCCc3ccccc32)cc1`, the “lipid storage change, negative = inhibition” value is -6.44% (inactive) and the cell number change is -2.96%.
As to `CCC1(C(=O)OC)NC(c2ccco2)C2C(=O)N(c3ccc(C)cc3)C(=O)C21` (stereo not drawn), the Potency is 29.1 µM (active) and the cell number change came out at -0.0174%.
For the compound `COc1cc(-c2nc(CCNC(=O)c3ccco3)cs2)cc(OC)c1OC`, the Potency was 18.4 µM (active) and the cell number change is -3.07%.
`CCc1ccc(NC2=CC(=O)CC(C)(C)C2)cc1`: the Potency is 16.4 µM (active) and the cell number change was -10.8%.
Consider `Cc1ccc(-n2nnnc2SCC(=O)NC2CCCc3ccccc32)c(C)c1` (stereo not drawn), for which the “lipid storage change, negative = inhibition” value was 16.2% (inactive).
With `COc1ccc(NC(=O)N2CCCC(C(=O)Nc3ccccc3OC)C2)cc1` (stereo not drawn), the “lipid storage change, negative = inhibition” value is 28.8% (inactive) and the cell number change was 0.427%.
The matching figures for `Cc1c(NC(=O)c2ccc(N(C)S(=O)(=O)c3ccccc3)cc2)c(=O)n(-c2ccccc2)n1C`: 3.31% (inactive) and 0.409%.
With `COCCCn1c(SCC(=O)Nc2ccc(C)cc2)nc2ccccc2c1=O`, the “lipid storage change, negative = inhibition” value is -20% (inactive) and the cell number change was -12.3%.
With `CCOc1ccc(C(C)NC(=O)c2cc(=O)[nH]c3ccccc23)cc1OCC` (stereo not drawn), the Potency is 0.0021 µM (active) and the cell number change was 6.31%.
As for `O=C(COC(=O)C1CC1)NCc1ccccc1`, the call was inactive.
Turning to `O=C(NNC(=O)c1cnccc1C(F)(F)F)c1ccccc1`, the “lipid storage change, negative = inhibition” value was 12.6% (inactive) and the cell number change is 8.28%.
In the case of `COc1ccc(NC(=O)CC(NCCc2ccccc2)C(=O)O)c(OC)c1` (stereo not drawn), the compound was classed as inactive and the cell number change was 2.02%.
For the compound `O=C(CCCCCn1c(=O)[nH]c2ccsc2c1=O)N1CCCCC1`, the “lipid storage change, negative = inhibition” value is -10% (inactive) and the cell number change was -7.73%.
`Cc1cccc(NS(=O)(=O)c2ccc(C(=O)N3CCC3)cc2)c1C`: the “lipid storage change, negative = inhibition” value was 21.3% (inactive) and the cell number change is 19.3%.
The matching figures for `CCOC(=O)[C@H]1[C@H]2COc3ccc(C)cc3[C@@H]2N2C(=O)c3cc(F)ccc3NC(=O)[C@@]12C`: 11.9% (inactive) and -22.1%.
Regarding `Cn1c(=O)c2c(nc(NCCCO)n2Cc2cccc(Br)c2)n(C)c1=O`, the compound was called inactive.
In the case of `O=C(NCc1cccs1)NC1CCCCC1`, the call was inactive and the cell number change is 3.84%.
For `O=S(=O)(c1ccccc1)c1nnn2c1nc(NC1CCN(Cc3ccccc3)CC1)c1ccccc12`, the “lipid storage change, negative = inhibition” value is 9.25% (inactive) and the cell number change worked out at 0.895%.
On the same counts, the results for `Cc1cc(OCC(=O)NCc2nc(-c3ccccc3)no2)c(C)cc1Br` are 7.66% (inactive) and 8.52%.
In the case of `Cc1cccc(COc2ccc(/C=N/NC(=O)c3nnn(-c4nonc4N)c3C)cc2)c1`, the “lipid storage change, negative = inhibition” value was -3.17% (inactive) and the cell number change is 11.5%.
The matching figures for `O=C1/C(=C/c2cccnc2)CCc2c1[nH]c1ccccc21`: 19% (inactive) and -5.69%.
On to `Cc1cc(C)nc(NS(=O)(=O)c2ccc(NC(=O)CN3C(=O)S/C(=C\c4ccccc4)C3=O)cc2)n1`, for which the “lipid storage change, negative = inhibition” value is 20.9% (inactive) and the cell number change was 8.32%.
Consider `Cc1nc(CN2CCCC2=NC#N)n(-c2ccccc2)n1`, for which the “lipid storage change, negative = inhibition” value is -0.104% (inactive) and the cell number change is 7.55%.
The matching figures for `Cc1ccc(SCC(=O)OCc2csc(CC(=O)Nc3ccccc3C)n2)cc1C`: 12.3% (inactive) and -3.61%.
On the same counts, the results for `CCCC(=O)OCC(=O)c1[nH]c(C)c(C(C)=O)c1C` are 4.32% (inactive) and 5.74%.
The matching figures for `O=C(Nc1ccc(N2CCCC2)c(Cl)c1)c1ccco1`: 15.6% (inactive) and -15.9%.
For `CCC(C)c1ccc(OCCN2CCCC2)cc1` (stereo not drawn), the Potency was 23.1 µM (active) and the cell number change stood at 7.66%.
Consider `N#Cc1c(NC(=O)c2ccc(Cn3cc(Br)cn3)o2)sc2c1CCCCC2`, for which the “lipid storage change, negative = inhibition” value is -16.2% (inactive) and the cell number change was 0.806%.
As for `O=C(c1ccc(S(=O)(=O)Nc2cccc(C(F)(F)F)c2)cc1)N1CCC1`, the “lipid storage change, negative = inhibition” value is 18.7% (inactive) and the cell number change was 1.62%.
On the same counts, the results for `Cc1ccc(CNC(=O)[C@H](Cc2ccccc2)NC(=O)c2ccco2)cc1` are 11.7% (inactive) and 9.45%.
On the same counts, the results for `CC(c1ccccc1)n1c(CCCO)nc2ccccc21` (stereo not drawn) are 0.218% (inactive) and -13.2%.
On the same counts, the results for `Cc1cccc(NC(=O)CC2C(=O)NC3CCCCC3N2C(=O)c2ccccc2Cl)c1` (stereo not drawn) are -5.97% (inactive) and 7.35%.
For the compound `O=c1c2ccccc2c(-c2ccccc2)nn1-c1ccccn1`, the “lipid storage change, negative = inhibition” value was 21.9% (inactive).
For `Cc1c(N=Cc2ccccn2)c(=O)n(-c2ccccc2)n1C`, the Potency is 16.4 µM (active) and the cell number change worked out at -11.2%.
With `O=C(NCc1ccccn1)c1ccc2c(=O)n3nc(Nc4ccccc4)sc3nc2c1`, the Potency was 4.11 µM (active).
With `COc1ccc(/C=C(\C#N)C(=O)NCc2ccccc2)cc1`, the “lipid storage change, negative = inhibition” value was 3.79% (inactive) and the cell number change is -4.49%.
For the compound `Cc1c(C(=O)N(Cc2ccccc2)C2CCS(=O)(=O)C2)oc2ccccc12` (stereo not drawn), the “lipid storage change, negative = inhibition” value was 23.8% (inactive) and the cell number change is 19%.
